The values below come from PubChem BioAssay.

The structures appear in SMILES notation. “And” between values parts separate entries of the source, which are not always exact repeats. Identical values can stand only once. Values without a mark were called inactive. The source made the active and inactive calls. No rule for the calls is given here. Where a SMILES comes first, the peptide text is derived from it. The star is where a group is joined. Boc = CC(C)(C)OC(=O)*

One may read the inhibition as the relative decrease from the control value, in per cent.

For test [1], the system named is Botulinum neurotoxin type F light chain protease (Clostridium botulinum). Nature of the test: Botulinum neurotoxin type F light chain protease inhibition, multiplex microsphere flow cytometry, validation set (AID 588459). Particulars: multiplex microsphere protease substrate cleavage assay, at 10 µM, hits give high values. For orientation: Flow cytometry measures light scatter and fluorescence of single cells or particles in a stream.

In test [2] the target is Botulinum neurotoxin type A (Clostridium botulinum) (UniProt P0DPI0). As to the kind of experiment: BoNT/A light chain protease inhibitors, biochemical, multiplex microsphere flow cytometry, validation set (AID 588460). Particulars: at 10 µM, hits give high values.
In test [3] the target is Lethal factor (Bacillus anthracis) (UniProt P15917). Nature of the test: Lethal factor protease inhibitors, Bacillus anthracis, multiplex microsphere cleavage assay, validation set (AID 588461). The following applies: flow cytometry, at 10 µM, hits give high values.

For `C1COC(NC(C2CC2)C2CC2)=N1`, the inhibition is 3% in test [1], -0.1% in test [2] and -5% in test [3].

On to `O=c1nc2n(c3c1oc1ccccc13)Cc1ccccc1-2`, for which the inhibition was 2.1% in test [1], 0% in test [2] and -4.3% in test [3].

As for `COc1ccc(C2OC(=O)Cc3cc(OC)c(OC)cc32)cc1` (configuration not stated), the inhibition in test [1] was 3.2%; in test [2], 0.8%; in test [3] it was 2.9%.

Take `Cc1c(Cc2ccccc2)c(=O)oc2c(CN(C)C)c(O)c(Cl)cc12`: the inhibition was 0% in test [1], -0.6% in test [2] and -7.6% in test [3].

Take `COc1ccc2c(c1)C=CC1(O2)N(CCO)c2ccccc2C1(C)C` (configuration not stated): the inhibition was 3% in test [1], -0.7% in test [2] and -7.3% in test [3].

Take `COc1cc2c(cc1OC)C(C)=NC1(CCCCC1)C2`: the inhibition in test [1] was 9.8%; in test [2] it was 4.8%; in test [3], -0.4%.

For `CCOc1ccc(N2C(=O)CNC2=S)cc1`, the inhibition in test [1] was -1.7%; in test [2] it was -1.5%; in test [3], -3.8%.

Regarding `Cc1cc(O)c2/c(=N\N)c(-c3csc(C)n3)coc2c1`, the inhibition in test [1] is -0.4%; in test [2], -1%; in test [3], 2.2%.

Regarding `O=C1ON=C(c2ccc(Cl)cc2)/C1=C/c1ccc(O)cc1`, the inhibition in test [1] is -0.3%; in test [2] it was -2.3%; in test [3], -7.8%.

Take `Fc1cccc(Cc2noc(CN3CCN(c4cnccn4)CC3)n2)c1`: the results for the inhibition in test [1], in test [2] and in test [3] were 3.7%, -1.3% and 0.5%, respectively.

Regarding `CC(C)CN(C)Cc1c(C(=O)N2CCc3ccccc3C2)nc2ccc(Cl)cn12`, the inhibition in test [1] is 2.4%; in test [2], 0.6%; in test [3], 1%.

Consider `CCO/C([O-])=N/c1c[n+](N2CCOCC2)no1`, for which the figures for the inhibition in test [1], in test [2] and in test [3] were 0.3%, 0.5% and -5.4%, respectively.

On to `COc1ccccc1NC(=O)C12CCC(C)(C(=O)C1)C2(C)C` (configuration not stated), for which the results for the inhibition in test [1], in test [2] and in test [3] were -1%, 0.8% and 0.3%, respectively.

As for `Cc1ccc(NC(=O)CSc2nc(O)c(Cc3ccccc3)c(=O)n2-c2ccccc2)cc1`, the inhibition is -0.8% in test [1], -0.6% in test [2] and 2% in test [3].

Consider `CCOc1ncnc2c1[nH]c1ccccc12`, for which the results for the inhibition in test [1], in test [2] and in test [3] were 5.6%, 0.5% and -0.4%, respectively.

In the case of `O=C1C2CC=C(Cl)CC2C(=O)N1CCc1c[nH]c2ccccc12` (configuration not stated), the values for the inhibition in test [1], in test [2] and in test [3] were 0.7%, 0.1% and 0.1%, respectively.

As to `CC(C)COc1ccc(Cc2cnc(N)nc2N)cc1`, the inhibition in test [1] is 5%; in test [2], 2%; in test [3], 1.9%.

With `COc1cc(SC)ccc1C(=O)NC(C)C`, the inhibition in test [1] is 2.9%; in test [2], 2.2%; in test [3], 0.8%.

Turning to `COC1(C)CC2C(CC1OC(=O)c1cc([N+](=O)[O-])cc([N+](=O)[O-])c1)C2(C)C` (configuration not stated), the figures for the inhibition in test [1], in test [2] and in test [3] were -3.2%, -0.5% and -5.5%, respectively.

Take `c1ccc(-c2ccccn2)nc1`: the inhibition in test [1] is -0.7%; in test [2], 0.3%; in test [3], 6.3%.

For `Cc1ccc2c(c1)c(=O)c1c3n2CCN(C(=O)CCl)C3CC1` (configuration not stated), the figures for the inhibition in test [1], in test [2] and in test [3] were -11.4%, -1.3% and -32.4%, respectively.

Take `CC(C)(C)OC(=O)N1CCCC1C(=O)NC(Cc1ccccc1)C(=O)O` (stereo not drawn) (Boc-Pro-Phe-OH; configuration not given here): the inhibition was -2.1% in test [1], -0.8% in test [2] and -0.3% in test [3].

For `CC(=O)Oc1ccc2occ(/C=N/c3cc(=O)[nH]c(=S)[nH]3)c(=O)c2c1`, the results for the inhibition in test [1], in test [2] and in test [3] were 2%, 0.7% and -4.2%, respectively.

For `CCOCC(=O)Nc1ccccc1C(=O)N1CCOCC1`, the inhibition in test [1] is 32.5% (active); in test [2], 14.3%; in test [3] it was 6.3%.

On to `COc1ccc(-c2cc(=Nc3ccc(C)cc3)c3ccccc3o2)cc1`, for which the results for the inhibition in test [1], in test [2] and in test [3] were -2.2%, -0.6% and 2.9%, respectively.

As to `CNc1nc(Nc2ccccc2)nc(OCC(F)(F)F)n1`, the inhibition is 0.2% in test [1], 0.2% in test [2] and -2.5% in test [3].

For `CC1(C)S[C@@H]2[C@H](NC(=O)[C@H](N)c3ccccc3)C(=O)N2[C@H]1C(=O)O`, the inhibition in test [1] is 2.6% and -3.6%; in test [2] it was 2.2% and -0.7%; in test [3], 5% and -3%.

With `COc1ccccc1NC(=O)N1CCc2[nH]c3ccc(Cl)cc3c2C1`, the inhibition is 6.8% in test [1], 0.4% in test [2] and -0.7% in test [3].

For the molecule `Cc1c(NC(=O)c2cccs2)cccc1[N+](=O)[O-]`, the inhibition was 4.2% in test [1], 1.3% in test [2] and 5.7% in test [3].
